Data reported in PubChem BioAssay (NCI).
About 83,000 compounds went through this panel and 20% of them were active in at least one assay; those are over-represented in the sample as a whole.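 Each cell line was grown in a 96-well plate and treated with one concentration of compound for 48 hours. Values below 10 were considered active.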 Activity calls are given as the source filed them.

Legend:
Assay in all cases: NCI-60 one-dose screen, 48 h (100 = growth as untreated, 0 = no growth, -100 = all killed)
Conditions in all cases: 10 µM unless noted
HCT-15 colon = tested on: HCT-15 colon
HT29 colon = tested on: HT29 colon
SNB-75 CNS = tested on: SNB-75 CNS
SNB-19 CNS = tested on: SNB-19 CNS
U251 CNS = tested on: U251 CNS
PC-3 prostate = tested on: PC-3 prostate
UACC-62 melanoma = tested on: UACC-62 melanoma
LOX IMVI melanoma = tested on: LOX IMVI melanoma
SK-MEL-28 melanoma = tested on: SK-MEL-28 melanoma
SK-MEL-5 melanoma = tested on: SK-MEL-5 melanoma

Measured: growth

CN1CCN(CCNc2nc(-c3cccc(NS(=O)(=O)c4cccc5c(N(C)C)cccc45)c3)cs2)CC1
inactive: HCT-15 colon 18.5% | HT29 colon 71.6% | SNB-75 CNS 73.8% | SNB-19 CNS 75.5% | U251 CNS 65.9% | PC-3 prostate 65.5% | UACC-62 melanoma 65.7% | LOX IMVI melanoma 38.1% | SK-MEL-28 melanoma 40.2%

O=C1C(N2CCN(c3ccccc3)CC2)=C(Cl)C(=O)c2ncccc21
inactive: HCT-15 colon 20.3% | HT29 colon 106% | SNB-75 CNS 83.7% | SNB-19 CNS 81.5% | U251 CNS 79.5% | PC-3 prostate 71.9% | UACC-62 melanoma 61.8% | LOX IMVI melanoma 10.4% | SK-MEL-28 melanoma 83%

Cc1cc(NS(=O)(=O)c2ccc(NC(=O)CSc3nc4ccccc4c(=O)n3-c3ccccc3)cc2)no1
inactive: HCT-15 colon 106% | HT29 colon 104% | SNB-75 CNS 77.3% | SNB-19 CNS 94.2% | U251 CNS 100% | PC-3 prostate 95% | UACC-62 melanoma 88.6% | LOX IMVI melanoma 94.1% | SK-MEL-28 melanoma 95.9%

CN1CCN(c2ccc(Nc3nc(NCCNS(=O)(=O)c4ccccc4)c4sccc4n3)cc2)CC1
inactive: HCT-15 colon 95.2% | HT29 colon 99.6% | SNB-75 CNS 81.5% | SNB-19 CNS 98.9% | U251 CNS 103% | PC-3 prostate 95.4% | SK-MEL-5 melanoma 97.4% | UACC-62 melanoma 96.4% | LOX IMVI melanoma 108% | SK-MEL-28 melanoma 104%

CCn1c2ccc(/C=N/N(C)S(=O)(=O)CCN(C)C)cc2c2cc(/C=N/N(C)S(=O)(=O)CCN(C)C)ccc21
active: LOX IMVI melanoma -15.3%
inactive: HCT-15 colon 26.2% | HT29 colon 44.8% | SNB-75 CNS 87.1% | SNB-19 CNS 85.8% | U251 CNS 64.8% | PC-3 prostate 85.8% | UACC-62 melanoma 81.7% | SK-MEL-28 melanoma 87.9%

COc1ccc(/C=N/NC(=O)CSc2nc(-c3cnccn3)cc(-c3cccs3)c2C#N)cc1
active: HT29 colon 8.86%
inactive: HCT-15 colon 87.3% | SNB-75 CNS 77.3% | SNB-19 CNS 57.8% | U251 CNS 68.1% | PC-3 prostate 72.9% | UACC-62 melanoma 59.4% | LOX IMVI melanoma 45.7% | SK-MEL-28 melanoma 77%

N#Cc1c(-c2cccs2)cc(-c2cnccn2)nc1SCC(=O)N/N=C/c1cccs1
active: LOX IMVI melanoma 7.29%
inactive: HCT-15 colon 62.8% | HT29 colon 30.9% | SNB-75 CNS 42.8% | SNB-19 CNS 47.7% | U251 CNS 19.5% | PC-3 prostate 53.6% | SK-MEL-5 melanoma 20.5% | UACC-62 melanoma 55.6% | SK-MEL-28 melanoma 27.5%

CC(=O)OC[C@]12CC[C@@H](C(=O)/C=C/c3cccnc3)[C@@H]1[C@H]1CC[C@@H]3[C@@]4(C)CC[C@H](OC(C)=O)C(C)(C)[C@@H]4CC[C@@]3(C)[C@]1(C)CC2
inactive: SNB-75 CNS 54.3% | SNB-19 CNS 46.6% | U251 CNS 23.4% | PC-3 prostate 19.9%
active: HCT-15 colon -53% | HT29 colon 6.53% | UACC-62 melanoma -4.76% | LOX IMVI melanoma -84% | SK-MEL-28 melanoma -56.4%

CC(=C(c1ccc(OCCN2CCCC2)cc1)c1ccc(OCCN2CCCC2)cc1)c1ccc(Cl)cc1
active: HCT-15 colon -73% | HT29 colon -59.2% | SNB-19 CNS -48.8% | U251 CNS -75.1% | PC-3 prostate -26.9% | UACC-62 melanoma -64.7% | LOX IMVI melanoma -86.5% | SK-MEL-28 melanoma -82.5%
inactive: SNB-75 CNS 45.8%

CS(=O)(=O)c1nccc(-c2c(-c3cccc(OCc4ccc(Cl)c(C(F)(F)F)c4)c3)nc3sccn23)n1
inactive: HT29 colon 95.8% | SNB-75 CNS 108% | SNB-19 CNS 58.6% | U251 CNS 98.3% | PC-3 prostate 86.5% | UACC-62 melanoma 87.5% | SK-MEL-28 melanoma 50.5%
active: HCT-15 colon -30.7% | LOX IMVI melanoma -75.9%

O=C(CCCCCCNC(=O)c1csc(Br)n1)NO
inactive: HCT-15 colon 60.5% | HT29 colon 17.2% | SNB-75 CNS 19.4% | SNB-19 CNS 59.7% | U251 CNS 49.3% | PC-3 prostate 47.4% | UACC-62 melanoma 14.4% | LOX IMVI melanoma 13.8% | SK-MEL-28 melanoma 29.3%

N#Cc1c(-c2cccs2)cc(-c2cnccn2)nc1SCC(=O)N/N=C/c1ccncc1
inactive: HCT-15 colon 106% | HT29 colon 109% | SNB-75 CNS 99.3% | SNB-19 CNS 101% | U251 CNS 105% | PC-3 prostate 96.4% | UACC-62 melanoma 91.4% | LOX IMVI melanoma 101% | SK-MEL-28 melanoma 112%

O=S(=O)(NCCCNc1nccc(-c2[nH]c(-c3ccccc3)nc2-c2ccc(F)c(O)c2)n1)c1cccc2ccccc12
inactive: HCT-15 colon 39.4% | HT29 colon 101% | SNB-75 CNS 75.4% | SNB-19 CNS 76.5% | U251 CNS 50.5% | PC-3 prostate 52.8% | UACC-62 melanoma 26.3% | LOX IMVI melanoma 31.9% | SK-MEL-28 melanoma 54.3%

CC(Nc1c(C#N)cnc2ccc(-c3cncc(-c4n[nH]c(=O)o4)c3)cc12)c1ccccc1 (configuration not stated)
inactive: HCT-15 colon 10.4% | HT29 colon 20.2% | SNB-19 CNS 11.1% | U251 CNS 17.6% | PC-3 prostate 18.9% | SK-MEL-28 melanoma 11.2%
active: SNB-75 CNS 7.1% | UACC-62 melanoma -37% | LOX IMVI melanoma -8.49%

O=C(Nc1cccc(Cl)c1)Nc1nc2cc([N+](=O)[O-])ccc2o1
inactive: HCT-15 colon 29.4% | HT29 colon 71.6% | SNB-75 CNS 72.9% | SNB-19 CNS 31.3% | U251 CNS 23.3% | PC-3 prostate 29.8% | SK-MEL-5 melanoma 15.7% | UACC-62 melanoma 29.1% | LOX IMVI melanoma 40.4% | SK-MEL-28 melanoma 36.2%

CC(=O)Nc1cc(N2CCOCC2)c2nc(NC(=O)c3[nH]c(C)c(Cl)c3Cl)sc2c1
inactive: HCT-15 colon 66.9% | HT29 colon 65.1% | SNB-75 CNS 17.3% | SNB-19 CNS 83.9% | U251 CNS 57.8% | PC-3 prostate 64.3% | UACC-62 melanoma 94.8% | LOX IMVI melanoma 57% | SK-MEL-28 melanoma 67.5%

C/C(=N\NC(N)=S)c1nnn(-c2ccc([N+](=O)[O-])cc2)c1C
inactive: HCT-15 colon 86.9% | HT29 colon 104% | SNB-75 CNS 87.3% | SNB-19 CNS 95.6% | U251 CNS 98.1% | PC-3 prostate 90.8% | UACC-62 melanoma 98.4% | LOX IMVI melanoma 94.9% | SK-MEL-28 melanoma 104%

CSc1ccc(C(=NNS(=O)(=O)c2ccc(C)cc2)c2ccc(Cl)cc2)cc1
inactive: HCT-15 colon 101% | HT29 colon 99.8% | SNB-75 CNS 85.4% | SNB-19 CNS 105% | U251 CNS 103% | PC-3 prostate 86.4% | UACC-62 melanoma 90.1% | LOX IMVI melanoma 106% | SK-MEL-28 melanoma 102%

CS(=O)(=O)c1ccc(/C(=N/N=C(N)N)c2ccc(Cl)cc2)cc1
inactive: HCT-15 colon 81.6% | HT29 colon 92.9% | SNB-75 CNS 72.8% | SNB-19 CNS 90.3% | U251 CNS 92.8% | PC-3 prostate 76.5% | UACC-62 melanoma 80.8% | LOX IMVI melanoma 79.7% | SK-MEL-28 melanoma 95.1%

O=C(COc1ccc(/C=C2\C(=O)Nc3ccc(Cl)cc32)cc1)Nc1ccc(Cl)cc1
inactive: HCT-15 colon 42.1% | HT29 colon 55.8% | SNB-75 CNS 78.9% | SNB-19 CNS 78.2% | PC-3 prostate 41.7% | SK-MEL-5 melanoma 78% | UACC-62 melanoma 27.8% | SK-MEL-28 melanoma 78.6%
active: U251 CNS 5.92% | LOX IMVI melanoma 1.2%

CN1CCN(Cc2ccc(NC(=O)c3cncc(C#Cc4cnc5ccc(OCC6COC6)nn45)c3)cc2C(F)(F)F)CC1
active: HCT-15 colon -32.9% | HT29 colon -50.9% | SNB-75 CNS -97.9% | SNB-19 CNS -44.9% | U251 CNS -66.8% | PC-3 prostate -27.7% | UACC-62 melanoma -49.8% | LOX IMVI melanoma -94% | SK-MEL-28 melanoma -85%

Fc1ccc2nc(-c3cnn4cccnc34)sc2c1
inactive: HCT-15 colon 76.9% | HT29 colon 97.9% | SNB-75 CNS 68.5% | SNB-19 CNS 82.1% | U251 CNS 75.8% | PC-3 prostate 84.3% | UACC-62 melanoma 75.4% | LOX IMVI melanoma 92.9% | SK-MEL-28 melanoma 117%

CC(C)(C)c1cc(NC(=O)Nc2ccc(-c3cn4c5c(sc4n3)CCc3c[nH]cc3-5)cc2)no1
active: HCT-15 colon 5% | HT29 colon -66% | SNB-75 CNS -12.9% | U251 CNS -14.6% | LOX IMVI melanoma -22.5%
inactive: SNB-19 CNS 21.7% | PC-3 prostate 21.9% | UACC-62 melanoma 49.9% | SK-MEL-28 melanoma 23.1%

Cc1ccc2c(n1)C(=O)C(Cl)=C(Nc1ccc(C(C)C)cc1)C2=O
inactive: HT29 colon 102% | SNB-75 CNS 109% | SNB-19 CNS 75.4% | U251 CNS 70.2% | PC-3 prostate 54% | UACC-62 melanoma 86.3%
active: HCT-15 colon -60.1% | LOX IMVI melanoma -66.3% | SK-MEL-28 melanoma 6.95%

C/C(=N\NC(=O)Nc1ccccc1)c1nnn(-c2ccc([N+](=O)[O-])cc2)c1C
inactive: HCT-15 colon 105% | HT29 colon 116% | SNB-75 CNS 100% | SNB-19 CNS 100% | U251 CNS 102% | PC-3 prostate 99.7% | UACC-62 melanoma 99.6% | LOX IMVI melanoma 102% | SK-MEL-28 melanoma 106%

COc1cc(/C=C2/C(=O)Nc3ccc(Cl)cc32)ccc1OCc1ccc(Cl)cc1
inactive: HCT-15 colon 86.5% | HT29 colon 94.1% | SNB-75 CNS 77.7% | SNB-19 CNS 91.3% | U251 CNS 50.7% | PC-3 prostate 84.2% | UACC-62 melanoma 70.2% | LOX IMVI melanoma 68.3% | SK-MEL-28 melanoma 103%

N#Cc1cnc2ccc(-c3cnc4n[nH]nc4c3)cc2c1N1CCc2cc(F)c(Cl)cc21
inactive: HCT-15 colon 12.3% | HT29 colon 28.1% | SNB-19 CNS 16.4% | U251 CNS 21.1% | PC-3 prostate 20.4% | LOX IMVI melanoma 10.1% | SK-MEL-28 melanoma 13.4%
active: SNB-75 CNS -0.117% | UACC-62 melanoma 2.13%
